The panel holds about 83,000 compounds, 20% with a hit somewhere; the sample as a whole holds those more often.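 The test compound was applied at a single concentration to cells in 96-well plates for 48 hours, and percent growth was recorded.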 The source made the active and inactive calls. The calls were made as follows: active = growth percent below 10; inactive = the rest.
Assays:
Assay in all cases: NCI-60 one-dose screen, 48 h (100 = growth as untreated, 0 = no growth, -100 = all killed)
Conditions in all cases: 10 µM unless noted
NCI-H226 lung = system: NCI-H226 lung
NCI-H322M lung = system: NCI-H322M lung
HOP-62 NSCLC = system: HOP-62 NSCLC
NCI-H460 lung = system: NCI-H460 lung
HOP-92 NSCLC = system: HOP-92 NSCLC
NCI-H522 lung = system: NCI-H522 lung
A549/ATCC NSCLC = system: A549/ATCC NSCLC
786-0 renal = system: 786-0 renal
DU-145 prostate = system: DU-145 prostate
K-562 leukemia = system: K-562 leukemia
MALME-3M melanoma = system: MALME-3M melanoma
MDA-MB-231 breast = system: MDA-MB-231 breast
RXF 393 renal = system: RXF 393 renal
SF-268 CNS = system: SF-268 CNS
SF-295 CNS = system: SF-295 CNS
SF-539 CNS = system: SF-539 CNS
UACC-257 melanoma = system: UACC-257 melanoma
M14 melanoma = system: M14 melanoma
COLO 205 colon = system: COLO 205 colon

Measured: growth

CN1CCN(CC#CCn2c3c(c4ccccc42)C[C@]2(C)[C@H]4CC[C@@H]5[C@H]6[C@H]7OC(=O)[C@@]6(CCC7(C)C)CC[C@@]5(C)[C@]4(C)CC[C@H]2C3(C)C)CC1
inactive: NCI-H226 lung 91.6% | NCI-H322M lung 106% | HOP-62 NSCLC 95.2% | NCI-H460 lung 98.6% | HOP-92 NSCLC 67.4% | NCI-H522 lung 102% | A549/ATCC NSCLC 58.6% | 786-0 renal 107% | DU-145 prostate 35.4% | K-562 leukemia 12.7% | MALME-3M melanoma 113% | MDA-MB-231 breast 42.7% | RXF 393 renal 67.1% | SF-268 CNS 92.9% | SF-295 CNS 104% | SF-539 CNS 89.1% | UACC-257 melanoma 109% | M14 melanoma 80.9%

C/C(=N\Nc1ccc2ccccc2n1)c1ccccn1
active: NCI-H226 lung 0.47% | NCI-H322M lung -12% | HOP-62 NSCLC 5.02% | NCI-H460 lung 0.889% | HOP-92 NSCLC -10.9% | NCI-H522 lung -16.4% | A549/ATCC NSCLC 4.55% | 786-0 renal 6.89% | COLO 205 colon 0.767% | K-562 leukemia 2.37% | MDA-MB-231 breast -5.17% | RXF 393 renal 9.99% | SF-268 CNS -3.84% | SF-539 CNS -44.2% | UACC-257 melanoma -22.6% | M14 melanoma -24.6%
inactive: DU-145 prostate 13.1%

COC(=O)[C@]12CC[C@@H](C)[C@H](C)[C@@H]1C1=CC[C@@H]3[C@@](C)(CC#N)C4=C(C[C@@]3(C)[C@]1(C)CC2)OC[C@]4(C)C=O
active: NCI-H226 lung -37% | HOP-62 NSCLC -23.6% | NCI-H460 lung -57.1% | HOP-92 NSCLC 2.68% | NCI-H522 lung -6.43% | A549/ATCC NSCLC -73.6% | 786-0 renal -19.3% | COLO 205 colon -94% | DU-145 prostate 5.07% | K-562 leukemia 5.97% | MALME-3M melanoma -16.9% | MDA-MB-231 breast -8.99% | RXF 393 renal -85.1% | SF-268 CNS 3.69% | SF-295 CNS -30.6% | SF-539 CNS -38.4% | M14 melanoma -1.53%
inactive: NCI-H322M lung 10.4%

COc1ccc2c3c(c4ccccc4cc13)C(=O)N(CCN(C)CCN)C2=O
active: NCI-H226 lung -67.4% | NCI-H322M lung -44.4% | HOP-62 NSCLC -77.4% | NCI-H460 lung -69.2% | HOP-92 NSCLC -7.66% | NCI-H522 lung -77.2% | A549/ATCC NSCLC -78.3% | 786-0 renal -97.9% | COLO 205 colon -82.7% | DU-145 prostate -86.6% | K-562 leukemia -68% | MALME-3M melanoma -75.7% | MDA-MB-231 breast -72.1% | RXF 393 renal -94.3% | SF-268 CNS -67.5% | SF-295 CNS -88.9% | SF-539 CNS -83% | M14 melanoma -83.2%

O=C(NC(Cc1cn(Cc2ccccc2)cn1)C(=O)O)OCC1c2ccccc2-c2ccccc21 (centres undefined)
inactive: NCI-H226 lung 102% | NCI-H322M lung 106% | HOP-62 NSCLC 101% | NCI-H460 lung 115% | HOP-92 NSCLC 107% | NCI-H522 lung 84.2% | A549/ATCC NSCLC 104% | 786-0 renal 102% | COLO 205 colon 110% | DU-145 prostate 113% | K-562 leukemia 88.8% | MDA-MB-231 breast 133% | RXF 393 renal 117% | SF-268 CNS 107% | SF-539 CNS 94.6% | UACC-257 melanoma 99.1% | M14 melanoma 99.8%

C=C1C(=O)O[C@H]2[C@H]1CC/C(COC(=O)N[C@H](Cc1c[nH]c3ccccc13)C(=O)OC)=C\CC[C@@]1(C)O[C@@H]21
active: HOP-92 NSCLC 3.25% | NCI-H522 lung -71.4% | 786-0 renal -56.3% | COLO 205 colon -36.2% | K-562 leukemia 7.14% | MALME-3M melanoma 4.76% | RXF 393 renal -25.5%
inactive: NCI-H226 lung 85.6% | NCI-H322M lung 86.3% | HOP-62 NSCLC 64.6% | A549/ATCC NSCLC 82.4% | DU-145 prostate 40.9% | MDA-MB-231 breast 26.8% | SF-268 CNS 72.6% | SF-295 CNS 91.9% | SF-539 CNS 11.6% | UACC-257 melanoma 63.7% | M14 melanoma 44.1%

COc1cc(OC)c2c(c1)c1nc3cc(C)c(C)cc3nc1n2CCN(C)C
inactive: NCI-H226 lung 90.5% | NCI-H322M lung 87.1% | HOP-62 NSCLC 79.4% | NCI-H460 lung 84.8% | HOP-92 NSCLC 81.7% | NCI-H522 lung 79.2% | 786-0 renal 83.9% | COLO 205 colon 74.9% | DU-145 prostate 90.2% | K-562 leukemia 78.3% | MALME-3M melanoma 80.9% | MDA-MB-231 breast 79.5% | RXF 393 renal 96.2% | SF-268 CNS 93.7% | SF-295 CNS 90.2% | SF-539 CNS 86% | UACC-257 melanoma 94.9% | M14 melanoma 84.2%

COc1ccc(-c2nc3ncccn3c2-c2nc3ccc(Br)cc3[nH]2)cc1
inactive: NCI-H226 lung 93.5% | NCI-H322M lung 94.3% | HOP-62 NSCLC 99.3% | NCI-H460 lung 90.1% | HOP-92 NSCLC 77.1% | NCI-H522 lung 69.7% | A549/ATCC NSCLC 84.9% | 786-0 renal 98.1% | COLO 205 colon 104% | DU-145 prostate 94.1% | K-562 leukemia 63.5% | MALME-3M melanoma 81.3% | MDA-MB-231 breast 72.9% | RXF 393 renal 74.1% | SF-268 CNS 99.6% | SF-539 CNS 82.8% | UACC-257 melanoma 92.6% | M14 melanoma 90.5%

Cn1cc(-c2nc(-c3c[nH]c4ncccc34)cs2)c2cc(F)ccc21
inactive: NCI-H226 lung 62.3% | NCI-H322M lung 35.1% | NCI-H460 lung 24.6% | HOP-92 NSCLC 13.3% | NCI-H522 lung 22% | A549/ATCC NSCLC 36.3% | 786-0 renal 41.3% | COLO 205 colon 49.4% | DU-145 prostate 64.4% | MDA-MB-231 breast 20% | RXF 393 renal 43.8% | SF-268 CNS 44.4% | SF-295 CNS 19.9% | SF-539 CNS 53.9% | UACC-257 melanoma 53.3% | M14 melanoma 20.5%
active: K-562 leukemia 6.15%
